# Test results reported in PubChem BioAssay.
# Values without a mark were called inactive. Activity calls are given as the source filed them. Cut-off read from the data, not from the text of the source, unless noted: active = inhibition above about 36%; inactive = the rest.
# Tests used:
# [1] = system: transactivating tegument protein VP16 (Human herpesvirus 1); assay: compounds suppressing VP16-driven luciferase signal – cell-based, luminescence, single concentration, counter-screen for SRC2 inhibitor project (AID 652007); details: cell-based VP16 transactivation luciferase reporter, at 8.9 µM, active compounds read high
# [2] = biological target: Nuclear receptor coactivator 2 (Homo sapiens) (UniProt Q15596); assay: inhibition of GAL4-SRC2 driven luciferase expression – cell-based, luminescence, HEK293, triplicate, confirmation (AID 652008;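 active = mean inhibition above 46.5%, the solvent-only control mean plus 3 SD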;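 note: 0% = DMSO-treated cells and 100% = Gossypol at 36 µM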); details: HEK293 GAL4-SRC2 luciferase reporter, at 8.9 µM, active compounds read high
# Chain of Nuclear receptor coactivator 2 (Homo sapiens) (Q15596 whole entry, looked up, the tested form may be a part): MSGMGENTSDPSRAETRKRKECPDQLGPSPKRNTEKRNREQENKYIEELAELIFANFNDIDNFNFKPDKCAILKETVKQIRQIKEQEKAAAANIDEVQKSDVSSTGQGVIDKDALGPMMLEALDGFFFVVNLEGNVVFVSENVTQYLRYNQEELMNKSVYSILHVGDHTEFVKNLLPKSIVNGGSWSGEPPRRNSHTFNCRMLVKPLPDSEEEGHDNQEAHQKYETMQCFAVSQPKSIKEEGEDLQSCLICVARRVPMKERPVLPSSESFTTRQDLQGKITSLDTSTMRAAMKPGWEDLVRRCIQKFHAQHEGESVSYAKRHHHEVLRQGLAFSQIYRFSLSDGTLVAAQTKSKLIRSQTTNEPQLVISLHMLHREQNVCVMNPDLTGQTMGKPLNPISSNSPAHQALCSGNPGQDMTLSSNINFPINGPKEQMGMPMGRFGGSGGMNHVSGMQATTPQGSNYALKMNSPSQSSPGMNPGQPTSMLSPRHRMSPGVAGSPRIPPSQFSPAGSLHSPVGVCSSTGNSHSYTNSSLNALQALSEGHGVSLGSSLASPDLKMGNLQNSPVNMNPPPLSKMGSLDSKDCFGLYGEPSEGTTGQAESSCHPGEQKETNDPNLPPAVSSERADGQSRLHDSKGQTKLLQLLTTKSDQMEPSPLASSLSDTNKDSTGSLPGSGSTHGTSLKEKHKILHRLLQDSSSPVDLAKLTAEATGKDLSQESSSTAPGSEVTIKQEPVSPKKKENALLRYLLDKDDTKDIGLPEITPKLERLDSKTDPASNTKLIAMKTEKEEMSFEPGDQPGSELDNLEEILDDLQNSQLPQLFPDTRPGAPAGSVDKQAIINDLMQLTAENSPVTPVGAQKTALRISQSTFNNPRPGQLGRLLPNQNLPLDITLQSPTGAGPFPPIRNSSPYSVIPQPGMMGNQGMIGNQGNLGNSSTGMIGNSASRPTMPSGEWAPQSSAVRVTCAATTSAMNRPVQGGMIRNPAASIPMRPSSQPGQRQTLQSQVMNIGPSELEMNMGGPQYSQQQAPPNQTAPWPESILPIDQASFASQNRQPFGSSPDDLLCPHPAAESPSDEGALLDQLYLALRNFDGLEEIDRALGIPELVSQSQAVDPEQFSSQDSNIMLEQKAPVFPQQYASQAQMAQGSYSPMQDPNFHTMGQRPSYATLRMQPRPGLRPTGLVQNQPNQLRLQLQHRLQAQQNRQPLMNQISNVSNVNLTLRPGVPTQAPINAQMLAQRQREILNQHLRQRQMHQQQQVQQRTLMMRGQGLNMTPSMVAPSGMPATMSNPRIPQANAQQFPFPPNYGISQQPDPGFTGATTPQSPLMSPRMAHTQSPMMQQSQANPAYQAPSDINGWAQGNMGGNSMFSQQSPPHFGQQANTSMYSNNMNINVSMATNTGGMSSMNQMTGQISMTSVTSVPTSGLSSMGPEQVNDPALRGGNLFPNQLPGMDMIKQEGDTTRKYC
SMILES,inhibition [1],inhibition [2]
CCOc1ccc(-c2nc(CSCC(=O)N3CCN(c4cccc(OC)c4)CC3)c(C)o2)cc1,23.2%,49.8% (active)
COc1ccc(NC(=O)C2(C)Cc3c(-c4cccc(C(F)(F)F)c4)ccnc3O2)cn1 (stereo unspecified),-0.87%,-0.12%
O=C(O)c1ccccc1C(=O)Nc1ccc(Oc2ccc3ccccc3c2)cc1,36.4% (active),28%
O=C(c1ccc(NS(=O)(=O)c2cccc(F)c2)cc1)N1CCCCC1,-7.22%,-9%
COc1ccc(OC)c(NC(=O)CCCc2ccccc2)c1,-5.12%,-20.9%
COc1ccc(C(=O)/C=C/Nc2ccccn2)cc1,3.41%,30.8%
CCOC(=O)C1=CCN(S(=O)(=O)c2ccc(C)cc2)C1c1ccccc1F (stereo unspecified),-19.3%,-7.88%
Cc1cc(=O)oc2cc(OCC(=O)NC3CCCC3)ccc12,-12.6%,-25.6%
Cc1ccc2nc(-c3ccc4c(c3)OCCO4)cn2c1,58.9% (active),88.3% (active)
C[N+]1(CC2COC3(CCCCC3)O2)CCCC1 (stereo unspecified),-9.45%,-21.5%
COc1cccc(NC(=O)N2CCc3nc(Nc4ccc(C(C)C)cc4)ncc3C2)c1,-73.3%,7.35%
O=C(CN1C(=O)NC2(CCCCCC2)C1=O)Nc1ccc(Br)cc1Br,-12.2%,2.3%
CN(C)c1ccc(NC(=S)c2ccccn2)cc1,1.77%,59.6% (active)
